Source: PubChem
Shown are actives, neighbours in structure and some others; about 14% of the full set was active somewhere.
Pf growth 48h: Primary qHTS for delayed death inhibitors of the malarial parasite plastid, 48 hour incubation | P. falciparum luciferase growth in erythrocytes, 48 h | Potency, µM (series often up to 28.7 µM), inactives show top-dose activity change, negative = inhibition, most hits filed as inhibitors | hit rate 5.9% among 310,000 | AID 504832, 2011; also: potency is read from the fitted curve at half-maximal effect
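Parasite viability was followed by luminescence of a genomically integrated firefly luciferase. Cultures held 0.1% parasitemia at 2% hematocrit (final), incubated under 5% CO2 at 37 C.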
Marburg entry inh: qHTS for inhibitors of binding or entry into cells for Marburg Virus; Marburg virus pseudotyped entry inhibition, cell reporter; Potency, µM (series often up to 37.8 µM), inactives show at the top dose activity change, negative = inhibition, usual class: inhibitors; hit rate 1.8% among 300,000; calls by dose curve; tested in HEK293 cells; also: potency is read from the fitted curve at half-maximal effect
Lassa entry inh: qHTS for Inhibitors of binding or entry into cells for Lassa Virus. Potency, µM (highest dose often 37.9 µM), for inactives: top-dose activity change, negative = inhibition, hits mostly inhibitors. Lassa virus pseudotype entry inhibition, cell reporter. hit rate 1.2% among 300,000; calls by dose curve; tested in HEK293 cells; also: potency is read from the fitted curve at half-maximal effect; nearly all actives have a fitted effect of over 50% in size
HCMV inh: qHTS Assay for inhibitors of the human cytomegalovirus (HCMV). HFF cells, HCMV-luciferase reporter, 72 h; active compounds read low. activity change, negative = inhibition, % at 57.5 µM. AID 1259415, 2018. hit rate 4.5% among 410,000; in the data active = activity change below about -60%; inconclusive = no clear call, values can overlap the other calls; inactive = above about -39%
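HFF cells seeded 16 h at 37C, treated with compounds, infected with luciferase-reporter HCMV at MOI 1 PFU/cell; luciferase read at 72 h post infection, normalized to buffer-only and Salinomycin controls.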
Pf growth 96h: Primary qHTS for delayed death inhibitors of the malarial parasite plastid, 96 hour incubation; P. falciparum luciferase reporter growth, 96 h; hit rate 6.9% among 320,000; Potency, µM (series often up to 28.7 µM), without a hit: at the highest dose activity change, negative = inhibition, actives largely listed as inhibitors; AID 504834, 2011; also: potency is read from the fitted curve at half-maximal effect
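Infected RBCs, 2% Hct / 0.05% parasitemia final; luciferase-reporter P. falciparum; cpd 96 h, 37 C, 5% CO2; luciferase detection reagent; luminescence.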
HCV inh: qHTS Assay for Inhibitors of Hepatitis C Virus (HCV) | Huh7.5.1 HCVcc-Cre infection, luciferase reporter, 44 h | Potency, µM (series often up to 41.8 µM), for the others: at the highest dose activity change, negative = inhibition, usual class: inhibitors | hit rate 3.4% among 340,000; also: potency is read from the fitted curve at half-maximal effect
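Luciferase read-out (15 sec integration) after a 15 min room-temperature substrate step quantifies HCVcc-Cre infection. Cells, 1,000 per well, had compound added 4 h post-plating, then virus at ~0.5 moi, and were cultured 44 h.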
Starred values were filed as active, the others as inactive; ? = inconclusive; / = not tested or not shown; + = active, no number; [ ] = dose if it differs, or a comment. Unless noted, calls follow the shape of the dose curve; as a rule, active = well fitted inhibition curve with a large enough effect; inconclusive = small, poorly fitted or top-dose-only effect, or another doubt; inactive = no such curve, though single readings can be large or run the other way. % is scaled to controls: 0 for no effect and ±100 for the full control effect.

SMILES | Pf growth 48h | Marburg entry inh | Lassa entry inh | HCMV inh | Pf growth 96h | HCV inh
O=C(NCCc1c[nH]c2ccccc12)c1ccccc1 | 13.1% | 7.2% | ? | 66.3 | 97.0% | -18.0%
CCN1C(=NCCOC)N[C@@H](c2ccccc2)[C@H](C(=O)OC)[C@H]1C | 35.6% | 12.2%[14.2 µM] | / | -9.2 | 8.4% | 11.6%
C=CCn1c(SCC(=O)Nc2cccc3ccccc23)nc(O)c(CC)c1=O | / | ? | -11.7% | -9.3 | 9.28µM* | 6.3%
Cc1ccc(-c2csc(N3CCN(CCCn4c(-c5ccncc5)nc5ccccc54)CC3)n2)cc1 | ? | / | / | ? | 2.62µM* | ?
CN(C)c1ccc(/C=N/NC(=O)C2CC2c2ccccc2)cc1 (centres undefined) | -9.5% | / | / | 31.9 | 13.2% | -8.8%
CSc1nc(Nc2ccc(C)cc2C)cc(-c2ccccc2)n1 | / | -0.9%[46.1 µM] | 1.1%[46.1 µM] | -30.9 | / | /
CC(C)C(C(=O)NCc1ccco1)N(C(=O)CNS(=O)(=O)c1ccccc1)C1CCCC1 (centres undefined) | ? | ? | -18.5% | 29.8 | -13.8% | 9.6%
COC(=O)N[C@@H](C=Cc1ccccc1)C(C(=O)OC)=C(C)NCc1ccccc1 | / | -22.2%[14.2 µM] | / | / | / | /
CC(C)(C)C1CCc2nc(NC(=O)COc3ccccc3[N+](=O)[O-])sc2C1 (centres undefined) | / | 27.7%[46.1 µM] | -21.8%[46.1 µM] | -90.8* | / | /
CC(C)(C)C(=O)N1CCN(c2ncnc3scc(-c4ccccc4)c23)CC1 | / | ? | ? | -69.8* | 13.1µM* | ?
Cc1cc2c(NC(=O)Nc3ccc(C(C)(C)C)cc3)cccc2nn1 | ? | / | / | 1.8 | 11.7µM* | 14.1µM*
COC(=O)Nc1ccc(S(=O)(=O)Nc2ccc(C)cc2)cc1 | / | -1.6% | / | / | 8.0% | /
CC(C)NC(=O)C1C(c2ccccc2)=Nc2ccccc2N1C(=O)c1cc(Cl)cc(Cl)c1 (centres undefined) | / | / | / | -23.8 | / | /
O=C1c2ccccc2NC(c2ccccc2Br)N1CCCN1CCOCC1 (centres undefined) | ? | -20.2% | -1.5% | -23.1 | 10.4µM* | ?
O=c1cc(/C=C/c2c(F)cccc2Cl)[nH]c2ccccc12 | 0.928µM* | 20.4% | 0.0% | 61.9 | 6.0% | -6.6%
Cc1cc(C)nc(/N=C(\N)Nc2ccc(S(=O)(=O)O)cc2)n1 | 5.7% | 9.0%[46.1 µM] | 20.9%[46.1 µM] | -6.8 | 14.8% | -0.6%
COc1ccc(/C=C/C(=O)c2ccccc2)cc1COc1ccc(F)cc1 | ? | ? | -35.8% | -1.9 | ? | ?
CCOC(=O)Cn1nnnc1C(C(C)C)N(Cc1cccs1)Cc1cc2cc(C)ccc2[nH]c1=O (centres undefined) | / | 9.2µM* | ? | -11.0 | ? | ?
Cc1ccc(C)c(NC(=S)NC(NC(=O)N(C)C)C(Cl)(Cl)Cl)c1 (centres undefined) | ? | 8.2% | -5.3% | 29.8 | ? | 0.7%
CCCC(=O)N(CCc1ccc(OC)cc1)Cc1nc2ccccc2c(=O)[nH]1 | / | 0.3% | ? | -35.6 | 10.4µM* | ?
N=c1ccn(Cc2c(Cl)cccc2Cl)cc1 | ? | ? | -13.5%[46.1 µM] | -78.3* | ? | ?
Fc1ccc(N2CCN(c3ncnc4c3nc3n4CCCC3)CC2)cc1 | / | 3.0%[46.1 µM] | 4.8%[46.1 µM] | -26.6 | / | /
CC(=O)NCC1CCCN(C(=O)c2oc3c(F)cccc3c2C)C1 (centres undefined) | 38.3% | / | / | -100.8* | -7.0% | -2.0%
CC1CCCC(C)N1C(=O)CSc1nc2ncnc(N)c2[nH]1 (centres undefined) | 6.4% | 5.5% | -8.9% | -14.2 | 0.738µM* | 11.5%
c1ccc(-c2nc(SCc3nc4ccccc4[nH]3)c3oc4ccccc4c3n2)cc1 | / | / | / | 5.4 | / | /
SMILES | Pf growth 48h | Marburg entry inh | Lassa entry inh | HCMV inh | Pf growth 96h | HCV inh
Cc1noc(/C=C/c2cccs2)c1S(=O)(=O)N1CCC(C(=O)Nc2ccc(F)c(Cl)c2)CC1 | / | 14.2%[46.1 µM] | -21.0%[46.1 µM] | -73.4* | / | /
O=C(c1ccc(CSc2nc3ccncc3n2Cc2cccc(F)c2)cc1)N1CCCCC1 | / | -1.9%[46.1 µM] | -2.7%[46.1 µM] | -31.0 | / | /
COC(=O)C1=CN(c2ccc(OC)cc2)C=C(C(=O)OC)C1c1ccc([N+](=O)[O-])cc1 | 13.1µM* | ? | ? | -1.5 | 4.15µM* | -3.4%
CC(C)N1CCC2(CC1)N=C(c1ccc3c(c1)OCO3)CC(c1cc(Cl)ccc1O)N2 (centres undefined) | ? | -27.9% | ? | -80.8* | ? | ?
COc1ccccc1NS(=O)(=O)c1cccc(C(=O)N/N=C2\CC(=O)CC(C)(C)C2)c1 | 13.1µM* | -10.6% | 8.2% | -14.7 | ? | -2.0%
O=C(COc1ccccc1[N+](=O)[O-])Nc1ccc(NC(=O)c2cc3ccccc3o2)cc1 | ? | ? | ? | ? | 9.1% | 11.2µM*
Cc1ccc(C2Nc3ccccc3-n3c(-c4ccccc4)c4c(=O)n(C)c(=O)n(C)c4c32)cc1 (centres undefined) | / | 7.4%[46.1 µM] | -2.8%[46.1 µM] | 29.1 | / | /
COc1ccc2nc(NC(=O)c3cc(C)oc3C)sc2c1 | 22.9% | 0.5% | 6.5% | 45.8 | -92.8% | ?
COC(=O)C1=CNC=C(C(=O)OC)C1c1cccc(OC)c1 | ? | -1.2% | 0.5% | -8.8 | 29.5% | 9.9%
CCN(C1=NS(=O)(=O)c2ccccc21)N(CC)S(=O)(=O)c1ccc(C)cc1 | ? | / | / | -68.7* | ? | -23.5%
C/C(=N\NC(=O)c1ccc(OC2OCCOC2Oc2ccc(C(=O)N/N=C(\C)c3ccncc3)cc2)cc1)c1ccncc1 (centres undefined) | 1.65µM* | / | / | -3.2 | ? | ?
CC(C)c1ccc(S(=O)(=O)N2CCN(C(C)C(=O)Nc3ccccc3-c3ccccc3)CC2)cc1 (centres undefined) | 9.28µM* | ? | ? | ? | 5.22µM* | 1.0%
COc1cc(C2OCC3C(c4ccc(OC5OC(CO)C(O)C(O)C5O)c(OC)c4)OCC23)ccc1O (centres undefined) | 44.1% | / | / | 37.2 | 25.7% | -7.6%
CN=c1scc(C)n1/N=C/c1cc(Br)c(O)c(Br)c1 | 4.8% | ? | -6.2% | ? | 16.7% | 20.0%
C=C(C)CNC(=O)c1ccc2nc(Cc3ccc(OC)cc3)oc2c1 | 11.1% | -17.0% | 6.31µM* | 103.5 | -4.8% | 5.6%
CC(C)CCN(CCC(C)C)CC(O)Cn1c2ccccc2c(=O)c2ccccc21 (centres undefined) | 1.65µM* | / | / | 8.1 | ? | ?
S=C(NC1CCCC1)N1CCOCC1 | 3.1% | ? | 20.3%[46.1 µM] | 38.0 | 30.8% | 7.0%
O=C(Nc1ccc(S(=O)(=O)N2CCCCC2)cc1)c1ccc(CN2CCc3ccccc3C2)cc1 | ? | ? | ? | -73.8* | 7.38µM* | 35.5µM*
COc1ccccc1CNC(=O)CCC1N=C2c3ccccc3N=C(SCC(=O)NCC3CCCO3)N2C1=O (centres undefined) | -12.8% | -4.1%[46.1 µM] | ? | -1.5 | 4.15µM* | 10.2%
